# Source: PubChem BioAssay (Tox21)
# Results filed as inconclusive are left out. Where a call stands in place of a potency, no number is given. The source holds several records for some structures; these can differ, active in one and inactive in another. Calls of active or inactive are those of the source. The call rests on the fitted dose curve.
# Assay: p53 small molecule agonists, cell-based qHTS assay: qHTS cell viability counter screen (AID 1963581); further: nearly all actives have a fitted effect of over 45% in size
# Conditions: p53RE-bla HCT-116 viability, ATP luminescence, 16 h; series mostly up to 66 µM; activity change, negative = cytotoxicity: at the top concentration
# Source text: National Center for Advancing Translational Sciences [NCATS]
# Division of Preclinical Innovation [DPI]
# U.S. Environmental Protection Agency [EPA]
# National Institutes of Environmental Health Sciences [NIEHS]
# National Toxicology Program [NTP]
# U.S. Food and Drug Administration [FDA]
# p53, a tumor suppressor protein, is activated following cellular insult, including DNA damage and other cellular stresses. The activation of p53 regulates cell fate by inducing DNA repair, cell cycle arrest, apoptosis, or cellular senescence. The activation of p53, therefore, is a good indicator of DNA damage and other cellular stresses. The CellSensor p53RE-bla HCT-116 cell line (Invitrogen) contains a stably integrated beta-lactamase reporter gene under control of the p53 response elements. The activation of the reporter gene under culture conditions can be detected by fluorescence intensity. This cell line was used to screen the Tox21 compound library in a 1536-well plate format and to identify agonists that activate the p53 signaling pathway. The cytotoxicity of the Tox21 compound library against the p53 RE-bla HCT-116 cell line was tested in parallel by measuring the intra cellular ATP content in the same wells.
# Tox21 Assay Protocol Summary:
# The p53RE-bla cells were dispensed at 4,000 cells/5 ul/well in 1536-well black wall/clear bottom plates using a Multidrop dispenser. After the assay plates were incubated at a 37 C/5% CO2 incubator for 5 hours, 23 nL of compounds dissolved in DMSO, positive controls or DMSO only was transferred to the assay plate by a pin tool. The plates were incubated at 37 C for 16 hours. After 1 uL of LiveBLAzerTM B/G FRET substrate was added using a Flying Reagent Dispenser, the plates were incubated at room temperature for 2 hours, and fluorescence intensity was measured by an Envision plate reader. For cell viability readout that measures cytotoxicity, 4 ul/well of CellTiter-Glo reagent was added into the assay plates using a Flying Reagent Dispenser. After 30 min incubation at room temperature, the luminescence intensity in the plates was measured using a ViewLux plate reader.
# Potency means the concentration at half of the fitted maximal effect.
Compound,Potency,"activity change, negative = cytotoxicity"
C=CC(=O)NC(C)(C)CS(=O)(=O)O,inactive,
CCCCCC(=O)O,inactive,
CNC[C@H](O)[C@@H](O)[C@H](O)[C@H](O)CO,,1.27% (inactive)
COC(C)COC(C)COC(C)CO (stereo not given),,13.3% (inactive)
COCCOCCOC,145 nM (active) and inactive,
CC1Cc2ccccc2N1NC(=O)c1ccc(Cl)c(S(N)(=O)=O)c1 (stereo not given),inactive,
COc1ccc(OC)cc1,inactive,
Cc1cnc(NC(=O)C2=C(O)c3ccccc3S(=O)(=O)N2C)s1,inactive,
CCCCCCCCCCCCCC[N+](C)(C)Cc1ccccc1,inactive,
Nc1ccc2c(O)cc(S(=O)(=O)O)cc2c1,inactive,
C=C(C)C(=O)OCCOC(=O)C(=C)C,inactive,
C[C@]12CC[C@@H]3c4ccc(O)cc4C[C@@H](CCCCCCCCCS(=O)CCCC(F)(F)C(F)(F)F)[C@H]3[C@@H]1CC[C@@H]2O (stereo not given in full),inactive,
COc1ccc(C(Cl)=C(c2ccc(OC)cc2)c2ccc(OC)cc2)cc1,inactive,
CN(C)CCC(c1ccccc1)c1ccccn1 (stereo not given),inactive,
O=C(OCc1ccccc1)c1ccccc1O,45.8 µM (active),
NC(CO)(CO)CO,inactive,
Brc1ccc(Oc2ccc(Br)cc2)cc1,inactive,
C=C[C@@]1(C)CC(=O)[C@]2(O)[C@@]3(C)[C@@H](O)CCC(C)(C)[C@@H]3[C@H](O)[C@H](OC(C)=O)[C@@]2(C)O1,inactive,
OC1CCCCC1,inactive,
CCCC(O)C(CC)CO (stereo not given),inactive,

Compound,Potency,"activity change, negative = cytotoxicity"
CCCc1cc(=O)[nH]c(=S)[nH]1,inactive,
C=C(C)CC(C)(C)C,inactive,
CC(=O)OCC(=O)[C@@]12N=C(C)O[C@@H]1C[C@H]1[C@@H]3CCC4=CC(=O)C=C[C@]4(C)[C@H]3[C@@H](O)C[C@@]12C,inactive,
C=C(C)C(=O)OCCCCCC,inactive,
C=C(C)C1CC=C(C)C(OC(C)=O)C1 (stereo not given),inactive,
CCCCCCCC(=O)OC,inactive,
O=C1CCCCCCCCCCCN1,inactive,
CCCCCCCCCCC(CO)CCCCCCCC (stereo not given),inactive,
C[Si]1(C)O[Si](C)(C)O[Si](C)(C)O[Si](C)(C)O1,inactive,
O=c1c(O)c(-c2ccc(O)cc2)oc2cc(O)cc(O)c12,inactive,
Nc1cccc(C(F)(F)F)c1,inactive,
COC(=O)CCCCC(=O)OC,inactive,
C=C(C#N)C(=O)OCC,inactive,
O=c1n(CC2CO2)c(=O)n(CC2CO2)c(=O)n1CC1CO1 (stereo not given),inactive,
NNCCc1ccccc1,inactive,
O=Nc1ccc(O)cc1,inactive,
O=c1ccc2ccccc2o1,inactive,
COCCOC(=O)c1ccccc1C(=O)OCCOC,inactive,
CNC[C@H](O)c1cccc(O)c1,inactive,
Cc1ccnc2c1NC(=O)c1cccnc1N2C1CC1,inactive,
